Bioassay records as filed in PubChem BioAssay.
Bim-Bcl-XL: disrupts Bim peptide binding to human Bcl-XL; 190,000 compounds, 0.04% hits; bead flow cytometry, fluorescence; AID 1007; Q07817; inhibition, % at 10 µM
Bcl-W Bim block: human Bim-Bcl-W interaction inhibition. bead-based flow cytometry, Bim peptide-Bcl-W binding. 190,000 compounds, 0.02% hits. inhibition, % at 10 µM. Q92843;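 also: 0% = bound tracer without compound and 100% = peptide blocker; higher means less fluorescent Bim peptide bound to Bcl-W beads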
Bim-Bcl-2: disrupts Bim peptide binding to human Bcl-2 | Bead-based flow cytometry, Bim peptide-Bcl-2 binding | P10415 | inhibition, % at 10 µM | 190,000 compounds, 0.06% hits | AID 950; in the data active = inhibition above about 40%;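 also: 0% = no compound wells with probe peptide and 100% = reference peptide inhibitor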
Target sequence (P10415 whole entry, looked up): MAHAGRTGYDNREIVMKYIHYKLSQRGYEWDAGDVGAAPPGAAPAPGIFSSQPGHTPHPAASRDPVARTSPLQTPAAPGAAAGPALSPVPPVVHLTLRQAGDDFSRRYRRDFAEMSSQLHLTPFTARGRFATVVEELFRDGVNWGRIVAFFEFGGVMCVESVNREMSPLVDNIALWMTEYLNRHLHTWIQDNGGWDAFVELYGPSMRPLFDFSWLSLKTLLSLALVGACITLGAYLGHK
Bfl-1 Bim block: disrupts Bim binding to human Bfl-1; Q16548; Bead-based flow cytometry, Bim-Bfl-1 binding inhibition; inhibition, % at 10 µM; 190,000 compounds, 0.12% hits; AID 1008;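 also: 0% = wells without compound plus tracer and 100% = blocker peptide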
Target sequence (Q16548 whole entry, looked up): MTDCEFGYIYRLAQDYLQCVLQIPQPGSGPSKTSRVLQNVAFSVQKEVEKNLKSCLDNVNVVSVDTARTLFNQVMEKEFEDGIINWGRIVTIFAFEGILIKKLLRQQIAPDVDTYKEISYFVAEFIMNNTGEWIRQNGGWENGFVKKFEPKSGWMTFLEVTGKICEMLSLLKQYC
Bim-Bcl-B: inhibitors of Bim-Bcl-B interaction, human; Q9HD36; 190,000 compounds, 0.073% hits; bead-based flow cytometry, Bim peptide-Bcl-B binding; inhibition, % at 10 µM;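 also: 0% = tracer peptide without compound and 100% = reference inhibitor peptide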
* = called active by the depositor; nt = not tested or not shown. Sampled rows, rich in hits. Any-hit rate of the full collection: about 0.19%. Rule as the data show it, unless noted: active = inhibition above about 40%.

SMILES	Bim-Bcl-XL	Bcl-W Bim block	Bim-Bcl-2	Bfl-1 Bim block	Bim-Bcl-B
CC1Nc2ccccc2C(=O)N1NS(=O)(=O)c1ccccc1 (stereo not given)	42*	28	29	43*	25
Cc1cc(C)c(S(=O)(=O)/N=C2/C=C(SCC(=O)O)C(=O)c3ccccc32)cc1C	0	18	12	56*	-12
Cc1ccc(/C=C/C(=O)c2ccccc(=O)c2O)c(C)c1	7	15	23	32	-28
Cc1nn(-c2ccccn2)c2c1C(=O)C(Br)CC2 (stereo not given)	12	35	24	59*	0
OCCN1CCN(CCCc2c3c(cc4c2CCC4)CCC3)CC1	32	32	21	13	61*
O=C1N/C(=C/c2cccn2-c2ccccc2)C(=O)N1Cc1ccc(F)cc1	13	10	11	42*	-57
O=C(COc1ccccc1)Nc1ccc2c(c1)Cc1cc(NC(=O)COc3ccccc3)ccc1-2	103*	110*	104*	91*	107*
N#CC(C#N)=C1C=CC=CN1/C(=C\c1ccccc1)C(=O)c1cccs1	-1	-3	4	6	-1
Cc1onc(-c2c(F)cccc2Cl)c1C(=O)NC(=S)Nc1c(C)n(C)n(-c2ccccc2)c1=O	-3	-3	-5	-4	-5
COC(=O)c1c(NC(=O)COc2ncnc3ccccc23)sc(C)c1C	-1	-4	38	6	55*
COc1ccc(CCNC(=O)c2ccc3nc(-c4ccco4)c(-c4ccco4)nc3c2)cc1OC	6	19	11	42*	0
CSc1n[nH]c2nc3c(c(=O)n12)C1(CCCC1)Cc1ccccc1-3	40*	33	31	44*	31
CC(=O)OCCNc1cc(Sc2nc3ccccc3[nH]2)c2nonc2c1[N+](=O)[O-]	0	9	2	44*	0
COc1ccc(CCC(=O)NCCc2cn3c(C)csc3n2)cc1	-5	0	-11	-9	-10
CCCN=C1N/C(=C\c2ccco2)C(=O)N1c1ccccc1	1	0	0	-1	-3
CCOC(=O)C1CCCN(c2ncnc3c2cnn3-c2cccc(C)c2)C1 (stereo not given)	46*	30	33	47*	26
CCOC(=O)CSc1nc(=O)n2cccc(C)c2n1	-2	0	-2	-6	-3
CN(C)S(=O)(=O)c1cccc(-c2nn(-c3ccccc3)cc2/C=C2\SC(=S)NC2=O)c1	43*	37	31	41*	55*
CC(=O)N1CCN(C(=O)c2ccc(-n3c(C)ccc3C)cc2)CC1	10	6	17	7	41*
CN1c2cccc3cccc(c23)N(C)C1c1cccs1	2	6	0	13	-1
Cc1ccc(C)c(/C=C/C(=O)c2ccccc(=O)c2O)c1	17	23	24	41*	-29
Cc1ccc(O)c(NC2=C(Cl)C(=O)N(Cc3ccccc3)C2=O)c1	35	51*	37	58*	22
O=C(CCc1ccccc1)NN1C(=O)C2C3C=CC(C3)C2C1=O (stereo not given)	1	-2	3	3	1
CCNc1ccc2noc3c2c1C(=O)c1ccccc1-3	0	0	1	2	0
CCOC(=O)NC(Nc1nnc(SCC)s1)(C(F)(F)F)C(F)(F)F	0	-2	-10	-13	-6
SMILES	Bim-Bcl-XL	Bcl-W Bim block	Bim-Bcl-2	Bfl-1 Bim block	Bim-Bcl-B
CCNC(=S)N1CCN=C1Nc1nc(C)cc(C)n1	-4	-3	0	0	1
CC(C)n1nnnc1SCC(=O)N1CCN(C(=O)c2ccco2)CC1	50*	31	18	-2	93*
CC(CCc1ccco1)NC(=O)Cn1ncc2c(=O)oc3ccccc3c21 (stereo not given)	-7	-7	-5	-5	-10
O=C(NC(=S)NCC1CCCO1)c1cccs1 (stereo not given)	-6	-4	-4	-12	-7
CC(C)Cc1cc(-c2ccco2)c(C#N)c(N)n1	30	26	90*	73*	93*
C[C@@H]1CCC[C@@]2(O[C@H](CCO)C[C@@H](O)[C@@H]2O)O1	-4	-2	0	-2	-2
COc1ccc(/C=N/NC(=O)c2cccc(NC(=O)c3ccccc3Cl)c2)cc1OC	-5	0	0	-2	-2
CCOC(=O)C(C(=O)OCC)c1cc(Br)c2noc3c2c1C(=O)c1ccccc1-3	29	43*	39	43*	10
CNC(=O)/C(C#N)=C/c1ccc(-c2ccccc2[N+](=O)[O-])o1	5	6	1	2	0
COC(=O)/C(=C/c1c[nH]c2ccccc12)NC(C)=O	-4	-1	-5	0	-2
Cc1ccnc(NC(=O)CCC(=O)N(CC(=O)NCc2ccccc2)Cc2cccs2)c1	0	0	-1	4	-1
CCn1c(SCc2ccc(C(=O)Nc3cc(C)cc(C)c3)cc2)nnc1-c1ccncc1	-12	-3	-10	-9	-8
CCN1/C(=C/C=C/c2oc3ccc4ccccc4c3[n+]2CC)Oc2ccc3ccccc3c21	45*	26	8	35	0
Cc1nc2scc(-c3ccccc3)c2c(=O)n1N=C1C=CC(=O)C=C1	4	19	17	40*	-1
CN(Cc1cccs1)C(=O)CCc1c[nH]c2ccccc12	-1	1	48*	20	50*
O=C(NN=C1CCC(c2ccccc2)CC1)c1cc2c(s1)CCCC2 (stereo not given)	-13	-4	-1	-10	-6
COc1ccc(C(=O)NC(=S)N2CCNC(=O)C2)cc1Br	4	3	79*	71*	70*
Cn1c(=O)n(C)c2cc(C(=O)c3ccccc3)ccc21	3	-1	-9	-11	-6
O=C1c2ccccc2-c2onc3ccc(N4CCCC4)c1c23	63*	63*	46*	42*	30
COc1ccccc1C(=O)NCC(=O)OCc1ccc(Br)cc1	8	6	10	10	8
CC(=O)c1cnc2sccn2c1=O	-6	-4	-1	-5	-6
CCOc1ccccc1OCCCOc1ccc([N+](=O)[O-])cc1Cl	-3	-1	-3	-4	-1
CCCCOc1ccccc1NC(=O)c1scc2c1OCCO2	-3	-2	-5	-6	-5
c1ccc(CNc2nc(N3CCOCC3)nc(N3CCOCC3)n2)cc1	-1	0	-7	-2	-3
O=C(Cn1cncc1-c1ccc([N+](=O)[O-])cc1)Nc1ccccc1F	15	14	34	42*	25
CCN1C(=O)/C(=C2/C=CC=CN2C)SC1=S	-18	0	-8	-13	-5
COc1ccc(CN(C)CC(=O)NC(C)c2ccccc2)c(OC)c1 (stereo not given)	30	39	62*	56*	60*
O=C(NCc1cccnc1)c1cc([N+](=O)[O-])ccc1N1CCOCC1	3	1	5	-1	-1
Cc1ccccc1-n1c(SCc2cccc(F)c2)nc2[nH]ncc2c1=O	39	25	25	44*	11
